The text below walks through data of the supplement of paper PMC12632987.

The full ranking holds about 4,500 sequences; the median of “median log2 fold change of GCK-ALFA target abundance (FLAG IP / Myc IP barcode read proportion)” is about 0.078, and the lowest 2% start at about -0.6. Many of the other results were omitted from the sample, so the lowest values are more common in it than they were.

B1: GBRAP_80_6763 (protein)
chain: MMEELEEALEELSELLPELAEELRATVEALLELGVPVEDLLRLLKALVELAKLDKEKAEAILREFIAEVNEAIARGDLEEARALVIDAESDALLEVEELE
B2: GBRAP_125_3054 (protein)
chain: NLEEAIEALAELGKILGLSEEEVEELRKLAEKYGVKGTLYALLLAEGEEELAELVAKLTEEEVIEVLKRLLEYIKSHPNITKEEALEKLKELAEEALAKK
B3: GBRAP_117_2592 (protein)
chain: SATREAARAKIRATVAEVEALFKELAGLSPEEQAEALAAMRERVKAVLREVIEELGEEEAEELLDEALLDTDAETYFFLESVREDTLEELEEEEEEEERE
B4: GBRAP_52_6014 (protein)
chain: MRERLRAFVDEVLALVRAGKEEEARALIEELVASLNEEEIELLIDVLAERAAAARPEDQEAVWRLAEMLAEALEEAGVDEALADDLLARVAAALYAAEQA
B5: GBRAP_83_6975 (protein)
chain: AEEIVVAAPADRVEEAVEIAIDLAKEEGKKVTLEILTTPEQRERVLEAVERLLKEVPNIEIVVVLRGATKEEAEELEKELKEIAKELGVNADIEVLIEEP
B6: GBRAP_26_5452 (protein)
chain: MEEKLEALRDRLVELADELLDPETAALLKVEVDNIVALAELELEEANGDLEKELAVVEEMLEDLEEALDDLEVPEEVKEKLLEAAREAAEEIKEYLKKKS
B7: GBRAP_26_5451 (protein)
chain: MEELLERFRERLERAADELLDPETAALLKVAVDDIIALAELELEEANGDLEKELEIVEEMLEDLEEELEDLEVPEEVREKLLEIAREEAEEIKKALKEER
B8: GBRAP_52_5986 (protein)
chain: MKEEAKKIAEELVKLMLEGKEEEAEKLMKEIAENKSQEFILMVMEELAKMAKTATPEEVDAIVDTALMLGDIALEAGFDEAEIDDAEARVAAAAVENLKK
B9: GBRAP_64_6489 (protein)
chain: MEEIEESLEELLKLVEELLEAVKDLSEELQKKVEEVKRLVEEAKTASLEERLDLTVEAAKLLNEILKNPELTEEQKELAGLALDKASELAWLLFEAEEEE
B10: GBRAP_11_2748 (protein)
chain: KKEKLKEIAKAAEELAALLDKLIAEGVDNAELQAAAEKALKELAELVEKYGDESLKKLVAIIQEEFAQAKADPATAEAHWRNALAAARVLAGQVLLEIEE
B11: GBRAP_160_4544 (protein)
chain: KEKVEEAIKDIDERAAFVKSLVGKVSTEELINFFDVEVGSFIMELEELGLLTDELGEEIDKIADETKATLKANPNASDEEKKALIDEAAEKIKEAILKHS
B12: GBRAP_26_5425 (protein)
chain: LDEAVERAIERISAAAAELLDPETAAAVRAVVTDELLEAEEEIEEEDLSEEEVEELLEEVLEEIEEDLEELGVPAEKRARLVAVAEEELEEVLEEWKEER
B13: GBRAP_78_6625 (protein)
chain: EIKKLLEKALKKVEEAAKLATKIPSEEGIEILDHLIDAFEYIEEAIEEGGDLEKLEKALKHLEEALKEIEKLNNPELEELKKLVKEAIKLLKKAIELKKK
B14: GBRAP_39_5692 (protein)
chain: EEEEEDEDVVSYLQALAAGRLYETGKSLEEAYKEAKKILEEEAKRHPELKELLEELIKLADEKGEEAKEVLIGIAVLIEEGTPLEEIKEHIEKAINYFKK
B15: GBRAP_11_2756 (protein)
chain: KKEKLKEMAELAEKAAELVKKLLEEGVDNEELQEELEKVLKELKKLVKEYGDEADKKLVEIAEELWKKAKEDEENKEQYYKELLATLRVLSGDFLLEYEE
B16: GBRAP_160_4385 (protein)
chain: AAALAALAKEIEALRKEFEEEAKDLNTEETRTLAIGVLAEVAALAWENEAISEETKDKIFAIIDEAIEELKANKDAPPEEIVAITTEAFDKIIALVKAEA
B17: GBRAP_160_4108 (protein)
chain: SAGAEAILADFREVFAEVLELWDEVSPEELVAYYEVETGSVIMDAMENYGLSDETADRLLDIRDEAAARLLAHGNVSREEVERILAEALARIEAAVAAAA
B18: GBRAP_9_7157 (protein)
chain: MEELIEKVEEVIEDMLEEIKEVVPEEVKPAVEKRREEVKKRLEELGEDENATEEEIIEEAERLVRETLEEMKKLVDPETAKIVEAIALTAELEIEEIGEE
B19: GBRAP_184_5064 (protein)
chain: KIYEETIEVTNLEEAKEKMKELKEKIKNFKGDLIVHLKLPEFNKEIVKAILDELAEIKKAGYAKNITLGIDADTTEEEVDFLISTADEKGINVVVALREE
B20: GBRAP_160_4175 (protein)
chain: SEKLEEAEKKIKEIFEEAYKMMEGESAEERAAIVAVAFGEIILYLEEKGLLTDETEAKIDEIEDEAVEYILENPDLTEEELRELLEESAEKIIKALKENS
B21: GBRAP_160_4178 (protein)
chain: SEKIEEAEEEIEEIFEEAYEMMKGQTAEERAAIVDVAFGEIILYLEEKGLLTDETEAKIDEIRDETVSYILANPDLTDEELRELLEEAAEEIIEALRENS
B22: GBRAP_52_6269 (protein)
chain: MKELAEKLAKEFIETSLNGTEEEVKEFAKKLVETESQELIELMLEIVVEMAKSLNAEELEKLLDAFLILEDELEEAGKDTLPAEDAAAELAKLYMEKLKE
B23: GBRAP_52_5996 (protein)
chain: AEARIRALAEELVAAVLAGDEERVRAILRRIAAELSDEEIVETVRLATRLLARDPRATLEDLARFIDIVEEVLEEEGKSDRLIADVLGAIAEAIAEVEAE
B24: GBRAP_52_5997 (protein)
chain: REERIEALARELVEATLAGDDERVRALLRRIAAELSDEEIVETVRLATRLLERDPRATLEDLANFIDLVEDVLEEEGKSDELIARVLGAIAEAIYEAELE
B25: GBRAP_39_5719 (protein)
chain: EEEEEAENIFSYYEAVGAKKMYERGISLDELFAELYARARELAADDPELAAALDELRALAEAAGDEAKLAAAGLMSRLVEGEPREEILADAEKLIAYLKS
B26: GBRAP_128_3452 (protein)
chain: STEEKVKKAEELMNKIIESSDEEVPALAAELVDLIGESDDESAKAIAEVIIKKIPELSEEKLEILADVFVARRPELTPEKQEVLNEIAVAIGEEILEKEE
B27: GBRAP_125_2964 (protein)
chain: SEEEDLEALATLAKALGFDEDDVEEAVRLARKFGFKNTLIALFLAEGYDEVADLVEKLTEEEAKEVLKRLAEEIKKNPELTPEEVVKLAKELFEEVIAKK
B28: GBRAP_160_4000 (protein)
chain: MEEIEELKEEIEEIIDETIAAMEGLTPEERLTLVRGMVGEIIQLVEDSPAVSDEAEDEIAELGDELVEEVEANRDAPLEVWRELLERFLEEIKKILDKEE
B29: GBRAP_11_2888 (protein)
chain: KKEKLKELAELARKIAELIEKLLEEGTDNEELLKEIEKLLKELEKLTKEYADKGSQKLTEIAKELFKKALEDPENRKEYLEELLAAVRVLEGDYLLEYEE

GABARAP, O95166, sequence (O95166 whole entry, the tested form may be a part): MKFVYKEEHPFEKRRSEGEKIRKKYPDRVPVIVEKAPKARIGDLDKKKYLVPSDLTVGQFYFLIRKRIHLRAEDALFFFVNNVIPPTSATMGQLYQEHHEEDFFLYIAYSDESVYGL

The target in this assay is GABARAP, O95166. Description: median log2 fold change of GCK-ALFA target abundance (FLAG IP / Myc IP barcode read proportion) (log2 ratio); each designed protein is fused to an ALFA-tag nanobody in HEK293 cells to bring the named protein to FLAG-tagged glucokinase (GCK); Myc marks an untargeted standard; higher = target protein stabilised (more abundant). To be noted: target protein: 3xFLAG-MCP-GCK-ALFA reporter; HEK293 landing pad (RPLP). The procedure, abridged:
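The readout is target abundance, the per-binder median log2 ratio of FLAG to Myc barcode read proportions. It came from HEK293 landing-pad cells carrying a recombined ALFA-nanobody-fused binder library, induced with 2 μg mL^−1 doxycycline and transfected with a plasmid for a FLAG-tagged target and a Myc-tagged standard. After 48 h, lysates were immunoprecipitated with anti-FLAG and anti-Myc, and circular RNA barcodes were reverse transcribed, amplified and sequenced. Each barcode needed a proportion of at least 10^−7 in both replicates and each binder at least 3 barcodes per replicate, a pseudocount of 10^−6 was added, and the replicates were pooled.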
Consider B1, for which the “median log2 fold change” value came to 0.0537.
To B2 belongs -1.42.
To B3 belongs 0.191; to B4, -0.157.
With B5, the “median log2 fold change” value is 0.0242.
To B6 belongs -0.454.
The figure for B7 is -1.2; for B8 it is -0.152.
The figure for B9 is 0.0238; for B10 it is 0.194.
With B11, the “median log2 fold change” value was 0.0163.
To B12 belongs -0.608.
The figure for B13 is 0.283; for B14 it is 0.284; for B15 it is 0.0874.
The figure for B16 is -0.171; for B17 it is -0.764; for B18 it is -0.11.
For the molecule B19, the “median log2 fold change” value worked out at 0.127.
B20: the “median log2 fold change” value is -0.178.
The figure for B21 is -0.598.
The figure for B22 is 0.267; for B23 it is -0.179; for B24 it is -0.74.
The figure for B25 is 0.194.
Turning to B26, the “median log2 fold change” value is 0.274.
To B27 belongs -0.94; to B28, -0.0825; to B29, -0.0328.
